The entries come from a sample that favours hits as a whole.
TbREL1 primary = TbREL1 inhibition, primary screen; P86926; TbREL1 RNA ligation, FRET fluorescence; inhibition, % at 9.66 µM; 0.49% of 89,000 active; AID 1117264;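 active = inhibition above the mean inhibition across all screened compounds plus 3 SD, cut at about 11% in these data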;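 also: 0% = plate median of test wells and 100% = NSC42067 control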
Target sequence (P86926 whole entry, looked up): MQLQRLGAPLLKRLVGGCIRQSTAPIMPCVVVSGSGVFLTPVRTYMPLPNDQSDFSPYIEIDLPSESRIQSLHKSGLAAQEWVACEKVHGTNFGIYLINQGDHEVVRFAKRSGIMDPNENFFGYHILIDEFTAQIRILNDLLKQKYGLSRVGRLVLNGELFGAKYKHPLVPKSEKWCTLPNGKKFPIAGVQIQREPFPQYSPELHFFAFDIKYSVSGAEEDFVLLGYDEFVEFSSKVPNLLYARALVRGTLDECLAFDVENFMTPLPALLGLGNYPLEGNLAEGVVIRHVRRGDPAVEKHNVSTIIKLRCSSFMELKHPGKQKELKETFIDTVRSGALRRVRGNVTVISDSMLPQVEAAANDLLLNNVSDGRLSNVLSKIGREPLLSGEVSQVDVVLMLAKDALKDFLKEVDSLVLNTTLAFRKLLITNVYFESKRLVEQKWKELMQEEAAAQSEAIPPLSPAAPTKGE
TbREL1 conf = TbREL1 inhibition, confirmation; AID 1117282; 37% of 390 active; shares compounds with TbREL1 primary; inhibition, % at 9.66 µM; TbREL1 RNA ligation, FRET fluorescence;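 active = mean inhibition across replicates above a set limit taken from the earlier primary screen, cut at about 11% in these data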;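 also: 0% = REL1 with substrate and DMSO and 100% = REL1 plus control inhibitor NSC42067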
Numbers without * were called inactive.

For OCc1ccnc2c(O)cccc12 the results were TbREL1 primary 0.
Screening CCCCNC(=O)O[C@H]1CC[C@@]23CCCN2C(=O)CCC[C@H]3C1 returned TbREL1 primary 13* and TbREL1 conf -3.
CCN(CC)C(=O)O[C@H]1CC[C@@]23CCCN2C(=O)CCC[C@H]3C1 was read as TbREL1 primary 7.
O=C(CSc1nnc(-c2ccccc2)n1Cc1ccco1)Nc1ccc(OCc2ccccc2)cc1 was read as TbREL1 primary 5.
`COc1cc([N+](=O)[O-])cc(/C=N/NC(=O)Cn2nc(C)cc2C)c1O` gave TbREL1 primary 17* and TbREL1 conf 4.
O=C(O)CCC(=O)CCC(=O)c1ccccc1 was read as TbREL1 primary 7.
For O=C(NCc1ccccc1)O[C@@H]1CC[C@@]23CCCN2C(=O)CCC[C@H]3C1 the results were TbREL1 primary -5.
Screening O=C(C1CCCN(S(=O)(=O)c2cc(Cl)ccc2Cl)C1)N1CCCCCC1 (centres undefined) returned TbREL1 primary -1.
For CCC(C(=O)O)N1C(=O)/C(=C/c2cccn2C)SC1=S (centres undefined) the results were TbREL1 primary 1.
Screening CC(C)[C@H](NC(=O)c1ccco1)C(=O)N1CCC[C@H]1C(=O)NCc1ccccc1 returned TbREL1 primary -2.
NS(=O)(=O)c1ccc(NC(=O)c2cccc(N3C(=O)c4ccccc4C3=O)c2)cc1 was read as TbREL1 primary 12* and TbREL1 conf 23*.
`[S-]c1nnc(-c2ccc(Br)cc2)n1-c1ccccc1.[Zn+2]` gave TbREL1 primary 23* and TbREL1 conf 17*.
CSc1ccccc1NC(=O)CCc1ccccc1 was read as TbREL1 primary -3.
Screening CN1CCC(N[C@@H](Cc2c[nH]c3ccccc23)C(=O)NCCCc2ccccc2)(C(=O)NCCc2c[nH]c3ccccc23)CC1 returned TbREL1 primary -2.
Screening CN1CCC(N[C@@H](Cc2ccccc2)C(=O)NCC(c2ccccc2)c2ccccc2)(C(=O)NC2CCCCC2)CC1 returned TbREL1 primary 13* and TbREL1 conf 14*.
Screening CCn1c(SCC(=O)Nc2ccccc2-c2ccccc2)nnc1-c1ccc(C)cc1 returned TbREL1 primary 5.
O=C(NC1CCCCN(Cc2ccc(Cl)cc2)C1=O)c1ccccc1 (centres undefined) was read as TbREL1 primary 4.
Screening CC(=O)c1ccc(NS(=O)(=O)c2ccccc2)cc1 returned TbREL1 primary 5.
Screening CCCCOC(=O)CCN1C(=O)/C(=C/c2ccccc2)SC1=S returned TbREL1 primary 2.
For COc1ccc(/C=N/NC(=O)Cn2nc([N+](=O)[O-])cc2C)c(OC)c1OC the results were TbREL1 primary -4.
Cc1cc(C)n(CCC(=O)N/N=C/c2ccc(O)cc2O)n1 was read as TbREL1 primary 12* and TbREL1 conf 5.
Screening COc1ccc(C2C(C(=O)NCc3ccccn3)c3cc(OC)c(OC)cc3C(=O)N2C)cc1 (centres undefined) returned TbREL1 primary -1.
`Nc1cc(S(=O)(=O)O)cc([N+](=O)[O-])c1O` gave TbREL1 primary 21* and TbREL1 conf 59*.
`Clc1ccc(OCCNCCc2ccccc2)cc1` gave TbREL1 primary 4.
`Cc1ccc(N(C(=O)c2ccco2)C(C(=O)NC2CCCC2)c2ccco2)c(C)c1` (centres undefined) gave TbREL1 primary -2.
For C=CCN(c1ccccc1)S(=O)(=O)c1cccc(C(=O)NC2CCC(O)CC2)c1 (centres undefined) the results were TbREL1 primary -2.
Screening CCOC(=O)[C@@]12CCC3=C1N(CCC3)C(=O)[C@H](CC(=O)NCc1cccc3ccccc13)C2 returned TbREL1 primary -2.
`FC(F)(F)Oc1ccc(Cn2ccc3ccc(-c4ccc5ccn(Cc6ccccc6)c5c4)cc32)cc1` gave TbREL1 primary 1.
`O=C(Nc1nc2c(s1)CCc1ccccc1-2)c1ccco1` gave TbREL1 primary 0.
Screening CC(C)c1nc(N(C)S(C)(=O)=O)nc(-c2ccc(F)cc2)c1/C=C/[C@H](O)C[C@@H](O)CC(=O)O returned TbREL1 primary 1.
Screening COc1ccc2ccccc2c1-c1c(C(=O)c2ccc(Br)cc2)[nH]c(N)c1C(=O)NC1CCCCC1 returned TbREL1 primary -1.
S=C1Nc2ccccc2Sc2ccc(Cl)cc21 was read as TbREL1 primary 1.

Screens deposited in PubChem BioAssay by The Scripps Research Institute Molecular Screening Center.
